High-throughput results as filed in PubChem BioAssay.
Most compounds without a hit are left out; they make up all but 1.1% or so of the library.
HTR5A ag ctr: counter-screen for OPRM1-OPRD1 agonists: human HTR5A agonism. P47898. AID 504692. hit rate 0.61% among 340,000. activation, % at 9.3 µM. HTR5A agonist assay, luminescence, cell-based; in the data active means activation mostly above about 9.5%, no sharp cut-off; inactive means mostly below about 7.6%;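 further: 0% = cells with vehicle only and 100% = reference agonist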
Target sequence (P47898 whole entry, looked up): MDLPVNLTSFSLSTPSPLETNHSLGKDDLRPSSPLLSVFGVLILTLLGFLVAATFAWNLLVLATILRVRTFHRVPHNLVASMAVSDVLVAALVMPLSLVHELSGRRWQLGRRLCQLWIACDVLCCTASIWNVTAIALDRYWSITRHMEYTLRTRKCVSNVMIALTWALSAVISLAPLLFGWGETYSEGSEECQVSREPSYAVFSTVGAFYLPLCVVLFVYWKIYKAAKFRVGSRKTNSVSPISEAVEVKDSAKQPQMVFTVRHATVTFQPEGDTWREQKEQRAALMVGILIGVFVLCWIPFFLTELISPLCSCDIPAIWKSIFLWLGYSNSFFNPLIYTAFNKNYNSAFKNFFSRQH
OPRM1-OPRD1 ag: agonists of human mu-delta opioid receptor heterodimerization | P35372+P41143 | cells, OPRM1-OPRD1 heterodimerization, luminescence | activation, % at 9.3 µM | hit rate 0.3% among 340,000 | AID 504326;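 further: 0% = vehicle-treated cells and 100% = reference agonist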
MOR-DOR inv ag: inverse agonist of human OPRM1-OPRD1 heterodimerization | AID 504357 | cell-based MOR-DOR heterodimer luminescence, inverse agonism | hit rate 0.21% among 340,000 | inhibition, % at 9.3 µM; in the data active means inhibition above about 22%, passing the limit was not always enough;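 further: 0% = cells with DMSO and 100% = wells without cells with DMSO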
HTR5A inv ag: HTR5A inverse agonism, opioid heterodimer counter-screen; P47898; HTR5A cell line, luminescence; inhibition, % at 9.3 µM; hit rate 0.083% among 340,000; AID 504634; in the data active means inhibition mostly above about 23%, no sharp cut-off; inactive means mostly below about 18%;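 further: 0% = cells with DMSO and 100% = no-cell wells with DMSO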
OPRM1-D1 ag cf: OPRM1-OPRD1 heterodimer agonism, confirmation; activation, % at 9.3 µM; shares compounds with OPRM1-OPRD1 ag; hit rate 45% among 830; cells, MOR-DOR heterodimerization, luminescence complementation;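 further: 0% = vehicle-treated cells and 100% = reference agonist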
HTR5A ag counter: counter-screen for OPRM1-OPRD1 agonists: human HTR5A agonism; HTR5A agonist counterscreen, cell luminescence; hit rate 8% among 830; activation, % at 9.3 µM; shares compounds with OPRM1-OPRD1 ag; in the data active means activation above about 17%;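 further: 0% = vehicle-treated cells and 100% = reference agonist response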
OPRM1-D1 inv cf: OPRM1-OPRD1 heterodimer inverse agonism, confirmation; inhibition, % at 9.3 µM; hit rate 20% among 580; AID 504900; shares compounds with MOR-DOR inv ag; cells expressing OPRM1/OPRD1 heterodimer, luminescence; in the data active means inhibition above about 32%;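 further: 0% = cells with DMSO and 100% = wells lacking cells with DMSO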
HTR5A inv count: HTR5A inverse agonism, opioid heterodimer counter-screen; shares compounds with MOR-DOR inv ag; HTR5A-expressing cells, luminescence; inhibition, % at 9.3 µM; 580 tested, under 10 active; AID 504914; call rule not given here;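 further: 0% = cells with DMSO and 100% = no-cell wells with DMSO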
* marks the source's active call; other numbers are inactive results; i = inactive; / = no result given. Unless noted, no stated cut-off is given here; in the data, active means activation above about 18%; inactive means the rest.

SMILES	HTR5A ag ctr	OPRM1-OPRD1 ag	MOR-DOR inv ag	HTR5A inv ag	OPRM1-D1 inv cf	HTR5A inv count	others
O=C(CNC(=O)C1CCCCC1)OCC(=O)c1cccc(Cl)c1	-6	-8	36*	16	13	-2
CCc1ccc(C(=O)COC(=O)CNC(=O)c2ccc(Br)o2)cc1	3	-4	21	5	/	/
CCOc1cc(/C=C2\N=C(SC(C)C(N)=O)N(c3ccc(OC(F)F)cc3)C2=O)ccc1O (stereo not given)	7	2	-12	1	/	/
CCCS(=O)(=O)c1nc(S(=O)(=O)c2ccc(C)cc2)c(N2CCC(C(N)=O)CC2)s1	-1	-1	7	6	/	/
COc1ccc(-n2cc(-c3ccccc3)c3c(=O)[nH]cnc32)cc1	6	0	1	-16	/	/
COc1ccc(-c2nc(-c3cccs3)c(-c3cccs3)[nH]2)cc1OC	0	-5	30*	7	i	4
CS(=O)(=O)c1nc(S(=O)(=O)c2ccc(Cl)cc2)c(NCCCN2CCCC2=O)s1	1	-3	17	4	/	/
Cn1cnc([N+](=O)[O-])c1S(=O)(=O)Oc1ccccc1	-5	-8	40*	21	9	14
CN(C)C(CNC(=O)C1CCN(S(=O)(=O)c2ccccc2)CC1)c1ccccc1 (stereo not given)	6	0	-1	-17	/	/
COc1ccc(NS(=O)(=O)c2ccc3ccccc3c2)c2ncccc12	-5	-7	39*	12	10	-11
CC(C)Cn1nc(C(=O)NCc2ccccc2CN2CCCC2)c2ccccc2c1=O	3	163*	i	-7	/	/	OPRM1-D1 ag cf=4;HTR5A ag counter=1
COc1ccc(C2CC(c3ccc(Br)cc3)=NN2C(=O)CSC2=NCCS2)cc1 (stereo not given)	0	102*	-492	12	/	/	OPRM1-D1 ag cf=7;HTR5A ag counter=9
O=C(Cn1ncc2c3ccccc3n(Cc3ccccc3)c2c1=O)NCCCN1CCCC1=O	4	-2	9	10	/	/
COc1ccc(CC(=O)Oc2cc(C)ccc2C)cc1	1	4	-21	-2	/	/
Cc1ccc(-c2nc(NC(=O)c3nn(C)cc3[N+](=O)[O-])sc2C)cc1	-1	0	1	-3	/	/
BrC(/C=C\c1ccccc1)=N/Nc1nc(N2CCOCC2)nc(N2CCOCC2)n1	-2	-4	20	-12	/	/
CCN1C(=O)C(O)(C2COC(C)(C)CC2=O)c2cc(Br)ccc21 (stereo not given)	1	-9	56*	-2	-16	3
CC(C)N(C(=O)COC(=O)c1ccccc1C(=O)c1ccc(Cl)c([N+](=O)[O-])c1)C(C)C	-2	-1	7	-15	/	/
CCOCCCNC(=O)c1ccc(OC)c(OC2CCN(C(C)C)CC2)c1	-2	-2	11	6	/	/
CCCn1ncc(CN2CCC(Cc3cccc(F)c3)(C(=O)OCC)CC2)c1C	1	3	-14	-2	/	/
O=C1C2=C(NC(=S)NC2c2ccc(Cl)cc2)NC(c2ccc(Cl)cc2)N1c1ccc(Cl)cc1 (stereo not given)	12	3	-21	-31	/	/
Nn1c(-c2ccccc2Cl)nnc1-c1ccccc1Cl	3	18*	-98	-10	/	/	OPRM1-D1 ag cf=0;HTR5A ag counter=5
Cc1ccc2c(c1)C(=O)C(=O)N2CC(=O)Nc1ccccc1NC(=O)c1ccccn1	-1	-9	47*	2	i	-5
CCOC(=O)C1(CCOc2ccccc2)CCN(Cc2cccc(OC)c2)CC1	1	19*	-93	-5	/	/	OPRM1-D1 ag cf=1;HTR5A ag counter=93*
Cc1ccc(NC(=S)NNc2ncc(C(F)(F)F)cc2Cl)cc1	-13	-10	55*	32	-8	-18
SMILES	HTR5A ag ctr	OPRM1-OPRD1 ag	MOR-DOR inv ag	HTR5A inv ag	OPRM1-D1 inv cf	HTR5A inv count	others
CCN(Cc1ccncc1)C(=O)c1cc(COc2c(F)cccc2F)on1	7	0	2	-5	/	/
CNC(=O)Cn1ncc2c(C)n(Cc3ccc(C)cc3)c(C)c2c1=O	0	-2	11	25	/	/
C=CCN=c1sc(C(=O)OC)cc(=O)n1CC=C	6	-3	15	-19	/	/
O=C(C1CCN(S(=O)(=O)c2ccccc2)CC1)N1CCc2ccccc21	8	-2	8	-20	/	/
CC(=O)Nc1c2c(nn1-c1cccc(Cl)c1)CS(=O)(=O)C2	1	-2	12	-13	/	/
CC(=O)Cc1cc(O)c2ccccc2c1OC(=O)c1ccc(Br)cc1	8	20*	-101	1	/	/	OPRM1-D1 ag cf=11;HTR5A ag counter=13
CC(N)C(=O)NC(CO)C(O)C(N)C=O (stereo not given)	4	-2	7	-14	/	/
CC(=O)NC(Cc1ccccc1)C(C)=O (stereo not given)	-2	-3	16	5	/	/
CC1=C(C)CC2C(C1)C(=O)c1ccc(Br)cc1S2(=O)=O (stereo not given)	5	-10	58*	-15	56*	4
CCNS(=O)(=O)c1ccc(NC(=O)Nc2ccc3c(c2)OCO3)cc1	6	111*	-362	18	/	/	OPRM1-D1 ag cf=73*;HTR5A ag counter=0
O=C(c1ccc(Cl)cc1)N1CCN(c2ncccn2)CC1	-1	-4	18	3	/	/
CN(CC(=O)Nc1ccc(F)c(F)c1F)C(=O)c1ccc2c(c1)NC(=O)CS2	11	1	-4	-26	/	/
COc1ccc(C2Nc3ccccc3C(=O)N2c2ccc(F)cc2)cc1CSc1ccccn1 (stereo not given)	-4	38*	-226	10	/	/	OPRM1-D1 ag cf=46*;HTR5A ag counter=3
Cc1ccc(NC(=O)CNCC(c2ccccc2)N(C)C)cc1F (stereo not given)	3	40*	-205	16	/	/	OPRM1-D1 ag cf=-2;HTR5A ag counter=-3
O=C(CCC(=O)OCC(=O)c1cccc([N+](=O)[O-])c1)Nc1cccc(Cl)c1Cl	-6	-11	69*	30	64*	24
O=C(COc1ccc(/C=N/NC(=O)c2cc3ccccc3o2)cc1Cl)Nc1ccccc1	9	41*	-237	-27	/	/	OPRM1-D1 ag cf=3;HTR5A ag counter=-4
N/C(=N\OC(=O)c1cccs1)c1cccnc1	-2	2	-20	-19	/	/
CCOC(=O)c1c(N)sc(N)c1C(=O)OCC	8	-10	51*	12	i	-4
COc1ccc(C(=O)CNc2ccc(C)cc2C)cc1	3	-7	32*	-9	70*	2
COc1ccc2[nH]c3c(N4CCc5ccccc5C4)ncnc3c2c1	10	20*	-99	-21	/	/	OPRM1-D1 ag cf=2;HTR5A ag counter=6
COc1ccc2nc3cc(Cl)ccc3c(Nc3cc(C(C)C)c(O)cc3C)c2c1	2	20*	-110	-9	/	/	OPRM1-D1 ag cf=15;HTR5A ag counter=3
